Test results taken from publication PMC7862700, “An all-to-all approach to the identification of sequence-specific readers for epigenetic DNA modifications on cytosine”.

Legend:
Assay in all cases: DAPPL (digital affinity profiling via proximity ligation, sequencing); 10 mM Tris-HCl pH 7.5, 50 mM NaCl, 1 mM DTT, 4% glycerol, room temperature, 30 min; GST-TFs on glutathione beads, 16-mer random dsDNA library, 0.1% formaldehyde crosslink after washing; high values mean tight binding
FEV = target: T1, FEV (Homo sapiens, UniProt Q99581 1-238); conditions: protein: recombinant; tags: N-terminal GST; dsDNA, one strand shown
T1 sequence: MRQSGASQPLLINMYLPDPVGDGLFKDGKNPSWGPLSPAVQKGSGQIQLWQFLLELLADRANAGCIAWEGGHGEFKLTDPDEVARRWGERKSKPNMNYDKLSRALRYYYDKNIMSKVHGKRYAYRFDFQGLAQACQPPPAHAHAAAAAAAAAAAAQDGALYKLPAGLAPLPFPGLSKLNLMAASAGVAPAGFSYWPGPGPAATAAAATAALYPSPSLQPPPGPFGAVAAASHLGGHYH
Outline: (§1)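 In yeast, human transcription factors were expressed with a GST fusion, then pulled down on glutathione beads and given DNA barcodes. Pooled with a tag-only sample, they were exposed to 200 nmole of a 16-mer random double-stranded DNA library (Tris/NaCl/DTT/glycerol buffer, room temperature, 30 min), washed, crosslinked with 0.1% formaldehyde, proximity-ligated using BsaI/T4 ligase for 1 h at 37 °C, PCR-amplified and read on an Illumina NextSeq500. Each hexamer's frequency of reads for a factor, divided by the matching frequency for the tag-only sample, gives the binding signal.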

ETV5 = ETV5 (Homo sapiens, UniProt P41161 1-510); conditions: protein: recombinant; tags: N-terminal GST; dsDNA, one strand shown
Sequence of ETV5 (P41161 whole entry): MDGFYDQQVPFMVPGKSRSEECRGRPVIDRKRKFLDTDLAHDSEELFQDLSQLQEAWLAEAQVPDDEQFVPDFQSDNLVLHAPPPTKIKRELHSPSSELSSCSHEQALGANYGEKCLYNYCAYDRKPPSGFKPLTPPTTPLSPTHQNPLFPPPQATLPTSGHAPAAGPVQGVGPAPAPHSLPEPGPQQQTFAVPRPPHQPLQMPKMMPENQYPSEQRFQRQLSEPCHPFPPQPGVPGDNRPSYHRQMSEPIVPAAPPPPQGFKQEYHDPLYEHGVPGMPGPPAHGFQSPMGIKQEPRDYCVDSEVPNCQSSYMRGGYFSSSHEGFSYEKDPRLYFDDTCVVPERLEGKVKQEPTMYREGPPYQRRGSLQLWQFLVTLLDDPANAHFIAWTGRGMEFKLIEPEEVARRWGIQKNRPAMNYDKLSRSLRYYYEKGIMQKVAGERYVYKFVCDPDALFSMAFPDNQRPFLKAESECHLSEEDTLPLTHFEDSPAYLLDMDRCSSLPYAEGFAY
Outline: as §1

HSF1 = HSF1 (Homo sapiens, UniProt Q00613 1-529); conditions: protein: recombinant; tags: N-terminal GST; chain copies: 3; dsDNA, one strand shown
Sequence of HSF1 (Q00613 whole entry): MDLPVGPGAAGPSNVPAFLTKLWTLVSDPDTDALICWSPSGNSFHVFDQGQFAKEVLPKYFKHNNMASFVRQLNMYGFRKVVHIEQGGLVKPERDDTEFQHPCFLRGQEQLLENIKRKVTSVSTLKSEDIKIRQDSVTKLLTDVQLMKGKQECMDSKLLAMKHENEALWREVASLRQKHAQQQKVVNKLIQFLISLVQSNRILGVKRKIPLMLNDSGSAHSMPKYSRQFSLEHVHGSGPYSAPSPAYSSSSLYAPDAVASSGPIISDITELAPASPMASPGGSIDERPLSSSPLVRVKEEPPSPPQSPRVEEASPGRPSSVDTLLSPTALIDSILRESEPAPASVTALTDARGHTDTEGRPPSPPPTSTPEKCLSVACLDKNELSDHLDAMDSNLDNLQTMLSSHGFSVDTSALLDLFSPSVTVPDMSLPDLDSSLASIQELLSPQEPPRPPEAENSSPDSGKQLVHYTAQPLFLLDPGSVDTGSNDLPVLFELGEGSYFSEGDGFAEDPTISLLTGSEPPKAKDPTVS
Outline: as §1

SPIC = target: T2, SPIC (Homo sapiens, UniProt Q8N5J4 1-248); conditions: protein: recombinant; tags: N-terminal GST; dsDNA, one strand shown
T2 sequence: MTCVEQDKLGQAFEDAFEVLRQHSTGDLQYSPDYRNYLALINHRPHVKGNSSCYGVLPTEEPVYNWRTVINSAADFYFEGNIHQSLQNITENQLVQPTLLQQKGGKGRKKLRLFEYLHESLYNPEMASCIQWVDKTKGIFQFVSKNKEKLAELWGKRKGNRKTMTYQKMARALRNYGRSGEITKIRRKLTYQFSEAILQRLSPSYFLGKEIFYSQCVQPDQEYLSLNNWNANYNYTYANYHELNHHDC
Outline: as §1

ELF4 = ELF4 (Homo sapiens, UniProt Q99607 1-663); conditions: protein: recombinant; tags: N-terminal GST; dsDNA, one strand shown
Sequence of ELF4 (Q99607 whole entry): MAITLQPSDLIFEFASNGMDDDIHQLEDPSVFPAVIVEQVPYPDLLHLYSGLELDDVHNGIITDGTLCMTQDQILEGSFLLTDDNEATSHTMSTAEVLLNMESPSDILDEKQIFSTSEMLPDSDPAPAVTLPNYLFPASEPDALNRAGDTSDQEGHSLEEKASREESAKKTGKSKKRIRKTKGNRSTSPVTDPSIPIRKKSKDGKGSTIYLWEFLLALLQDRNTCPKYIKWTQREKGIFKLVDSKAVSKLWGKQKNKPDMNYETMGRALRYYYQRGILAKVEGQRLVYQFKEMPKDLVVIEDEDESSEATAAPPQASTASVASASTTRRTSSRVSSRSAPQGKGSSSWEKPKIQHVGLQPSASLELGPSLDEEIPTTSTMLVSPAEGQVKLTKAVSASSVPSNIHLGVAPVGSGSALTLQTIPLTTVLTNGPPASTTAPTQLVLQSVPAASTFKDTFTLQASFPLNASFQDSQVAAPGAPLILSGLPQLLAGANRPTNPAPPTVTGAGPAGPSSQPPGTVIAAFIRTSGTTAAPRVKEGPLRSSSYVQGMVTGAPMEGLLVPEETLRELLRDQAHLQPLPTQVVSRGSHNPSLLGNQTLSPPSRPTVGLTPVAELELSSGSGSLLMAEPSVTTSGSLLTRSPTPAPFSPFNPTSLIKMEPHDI
Outline: as §1

ELK4 = target: T3, ELK4 (Homo sapiens, UniProt P28324-2 1-405); conditions: protein: recombinant; tags: N-terminal GST; dsDNA, one strand shown
T3 sequence: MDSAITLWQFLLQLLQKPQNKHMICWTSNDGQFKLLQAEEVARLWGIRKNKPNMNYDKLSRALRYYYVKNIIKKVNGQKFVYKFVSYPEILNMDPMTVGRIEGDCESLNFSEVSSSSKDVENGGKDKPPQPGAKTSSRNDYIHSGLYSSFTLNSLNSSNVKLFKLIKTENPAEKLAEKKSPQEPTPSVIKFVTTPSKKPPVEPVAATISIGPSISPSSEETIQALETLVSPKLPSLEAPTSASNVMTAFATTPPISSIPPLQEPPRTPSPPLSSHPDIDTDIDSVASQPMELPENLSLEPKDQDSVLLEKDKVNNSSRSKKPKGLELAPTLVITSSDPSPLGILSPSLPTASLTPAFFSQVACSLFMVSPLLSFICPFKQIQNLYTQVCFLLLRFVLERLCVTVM
Outline: as §1

ETV2 = target: T4, ETV2 (Homo sapiens, UniProt O00321 1-342); conditions: protein: recombinant; tags: N-terminal GST; dsDNA, one strand shown
T4 sequence: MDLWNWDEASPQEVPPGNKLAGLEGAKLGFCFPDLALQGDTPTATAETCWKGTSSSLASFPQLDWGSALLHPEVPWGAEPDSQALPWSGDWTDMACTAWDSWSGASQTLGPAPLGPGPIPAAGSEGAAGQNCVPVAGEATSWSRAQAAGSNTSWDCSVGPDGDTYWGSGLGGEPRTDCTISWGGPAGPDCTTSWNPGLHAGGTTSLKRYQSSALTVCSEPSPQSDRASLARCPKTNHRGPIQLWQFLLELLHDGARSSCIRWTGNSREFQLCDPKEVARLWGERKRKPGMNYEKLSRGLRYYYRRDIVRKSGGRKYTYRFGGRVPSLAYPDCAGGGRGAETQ
Outline: as §1

ELF3 = target: T5, ELF3 (Homo sapiens, UniProt P78545 1-371); conditions: protein: recombinant; tags: N-terminal GST; dsDNA, one strand shown
T5 sequence: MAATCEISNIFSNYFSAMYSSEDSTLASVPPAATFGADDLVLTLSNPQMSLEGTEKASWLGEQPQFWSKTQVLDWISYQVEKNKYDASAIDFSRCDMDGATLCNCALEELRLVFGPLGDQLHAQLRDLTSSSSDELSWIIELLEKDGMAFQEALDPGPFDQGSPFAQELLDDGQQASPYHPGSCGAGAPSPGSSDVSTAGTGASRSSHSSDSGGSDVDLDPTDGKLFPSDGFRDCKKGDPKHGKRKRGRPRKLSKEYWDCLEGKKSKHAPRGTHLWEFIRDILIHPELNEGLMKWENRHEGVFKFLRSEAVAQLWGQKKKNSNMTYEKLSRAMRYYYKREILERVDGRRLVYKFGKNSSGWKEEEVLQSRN
Outline: as §1

CRX = CRX (Homo sapiens, UniProt O43186 1-299); conditions: protein: recombinant; tags: N-terminal GST; dsDNA, one strand shown
Sequence of CRX (O43186 whole entry): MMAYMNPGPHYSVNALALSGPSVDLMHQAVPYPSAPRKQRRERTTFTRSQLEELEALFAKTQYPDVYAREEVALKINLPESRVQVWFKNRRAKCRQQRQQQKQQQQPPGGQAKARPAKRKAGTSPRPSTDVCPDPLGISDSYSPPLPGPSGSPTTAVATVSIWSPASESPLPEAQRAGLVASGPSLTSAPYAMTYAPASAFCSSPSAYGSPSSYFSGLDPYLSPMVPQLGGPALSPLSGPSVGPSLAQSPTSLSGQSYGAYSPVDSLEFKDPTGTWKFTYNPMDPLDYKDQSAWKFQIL
Outline: as §1

ETV1 = ETV1 (Homo sapiens, UniProt P50549 1-477); conditions: protein: recombinant; tags: N-terminal GST; dsDNA, one strand shown
Sequence of ETV1 (P50549 whole entry): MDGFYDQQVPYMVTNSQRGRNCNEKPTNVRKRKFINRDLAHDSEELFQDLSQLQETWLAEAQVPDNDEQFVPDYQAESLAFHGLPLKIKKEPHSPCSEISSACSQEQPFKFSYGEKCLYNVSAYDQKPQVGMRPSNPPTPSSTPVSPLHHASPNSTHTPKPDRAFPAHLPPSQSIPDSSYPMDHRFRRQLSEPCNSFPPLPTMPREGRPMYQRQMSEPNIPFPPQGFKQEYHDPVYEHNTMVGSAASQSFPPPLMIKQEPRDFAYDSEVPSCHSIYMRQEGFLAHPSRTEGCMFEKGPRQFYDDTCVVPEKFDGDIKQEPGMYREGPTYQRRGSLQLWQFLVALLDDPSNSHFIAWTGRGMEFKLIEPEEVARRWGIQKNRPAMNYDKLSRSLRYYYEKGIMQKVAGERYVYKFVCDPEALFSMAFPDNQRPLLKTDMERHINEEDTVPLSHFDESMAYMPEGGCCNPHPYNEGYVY
Outline: as §1

ERF = target: T6, ERF (Homo sapiens, UniProt P50548 1-548); conditions: protein: recombinant; tags: N-terminal GST; dsDNA, one strand shown
T6 sequence: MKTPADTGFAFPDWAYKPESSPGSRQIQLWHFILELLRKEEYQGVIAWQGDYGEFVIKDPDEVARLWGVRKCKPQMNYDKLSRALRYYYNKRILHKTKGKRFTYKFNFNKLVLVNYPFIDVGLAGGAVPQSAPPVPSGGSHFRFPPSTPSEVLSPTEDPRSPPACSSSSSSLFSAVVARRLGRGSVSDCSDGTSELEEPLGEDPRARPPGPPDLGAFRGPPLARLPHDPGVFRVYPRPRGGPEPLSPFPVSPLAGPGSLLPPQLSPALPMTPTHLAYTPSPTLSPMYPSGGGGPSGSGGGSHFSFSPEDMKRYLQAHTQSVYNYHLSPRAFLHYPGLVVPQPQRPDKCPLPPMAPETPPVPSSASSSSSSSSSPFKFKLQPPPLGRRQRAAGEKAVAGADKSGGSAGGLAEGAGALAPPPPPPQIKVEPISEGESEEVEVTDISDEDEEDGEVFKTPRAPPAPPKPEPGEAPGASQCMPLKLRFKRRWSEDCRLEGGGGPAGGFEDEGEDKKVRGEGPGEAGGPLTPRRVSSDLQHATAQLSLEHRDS
Outline: as §1

ETV3L = target: T7, ETV3L (Homo sapiens, UniProt Q6ZN32 1-361); conditions: protein: recombinant; tags: N-terminal GST; dsDNA, one strand shown
T7 sequence: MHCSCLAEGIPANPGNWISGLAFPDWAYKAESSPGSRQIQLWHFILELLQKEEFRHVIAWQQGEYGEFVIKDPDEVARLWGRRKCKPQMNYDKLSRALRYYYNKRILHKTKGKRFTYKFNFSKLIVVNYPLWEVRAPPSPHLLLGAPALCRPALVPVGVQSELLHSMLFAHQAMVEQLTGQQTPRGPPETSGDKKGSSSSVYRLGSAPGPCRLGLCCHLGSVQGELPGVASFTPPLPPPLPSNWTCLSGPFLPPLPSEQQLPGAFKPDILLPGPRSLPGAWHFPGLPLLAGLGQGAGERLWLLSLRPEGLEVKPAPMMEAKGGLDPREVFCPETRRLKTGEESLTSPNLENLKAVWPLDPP
Outline: as §1

ETS2 = target: T8, ETS2 (Homo sapiens, UniProt P15036 1-469); conditions: protein: recombinant; tags: N-terminal GST; dsDNA, one strand shown
T8 sequence: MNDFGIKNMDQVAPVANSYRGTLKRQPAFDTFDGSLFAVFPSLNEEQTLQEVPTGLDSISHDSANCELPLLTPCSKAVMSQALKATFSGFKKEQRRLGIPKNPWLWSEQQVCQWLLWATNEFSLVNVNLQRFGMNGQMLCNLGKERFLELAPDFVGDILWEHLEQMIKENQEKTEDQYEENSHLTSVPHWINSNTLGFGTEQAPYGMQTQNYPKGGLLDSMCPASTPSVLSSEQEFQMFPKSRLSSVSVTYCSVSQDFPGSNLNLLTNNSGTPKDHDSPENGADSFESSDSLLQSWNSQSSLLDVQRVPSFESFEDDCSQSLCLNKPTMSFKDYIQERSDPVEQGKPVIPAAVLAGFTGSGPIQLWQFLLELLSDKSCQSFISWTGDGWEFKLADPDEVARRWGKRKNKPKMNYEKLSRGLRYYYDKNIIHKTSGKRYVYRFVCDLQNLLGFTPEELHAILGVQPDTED
Outline: as §1

SPDEF = target: T9, SPDEF (Homo sapiens, UniProt O95238 1-335); conditions: protein: recombinant; tags: N-terminal GST; dsDNA, one strand shown
T9 sequence: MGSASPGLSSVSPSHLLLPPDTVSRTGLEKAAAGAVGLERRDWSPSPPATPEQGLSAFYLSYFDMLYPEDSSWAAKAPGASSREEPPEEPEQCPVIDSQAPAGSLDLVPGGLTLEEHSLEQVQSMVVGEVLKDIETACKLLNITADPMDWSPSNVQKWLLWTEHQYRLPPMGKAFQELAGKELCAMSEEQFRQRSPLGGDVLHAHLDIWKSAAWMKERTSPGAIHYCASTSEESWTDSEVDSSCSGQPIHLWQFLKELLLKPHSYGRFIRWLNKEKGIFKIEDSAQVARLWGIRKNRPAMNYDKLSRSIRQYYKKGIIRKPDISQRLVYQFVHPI
Outline: as §1

ETV7 = target: T10, ETV7 (Homo sapiens, UniProt Q9Y603 1-341); conditions: protein: recombinant; tags: N-terminal GST; dsDNA, one strand shown
T10 sequence: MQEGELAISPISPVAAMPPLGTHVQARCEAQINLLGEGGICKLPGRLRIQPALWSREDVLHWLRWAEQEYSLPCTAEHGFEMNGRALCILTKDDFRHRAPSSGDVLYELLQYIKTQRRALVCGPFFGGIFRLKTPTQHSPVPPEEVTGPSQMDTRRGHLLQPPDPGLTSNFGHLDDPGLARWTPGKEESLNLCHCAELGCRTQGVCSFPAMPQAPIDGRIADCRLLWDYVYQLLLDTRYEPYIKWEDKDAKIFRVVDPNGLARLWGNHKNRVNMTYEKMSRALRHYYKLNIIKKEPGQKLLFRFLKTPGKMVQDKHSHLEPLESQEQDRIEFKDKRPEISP
Outline: as §1

ELF5 = target: T11, ELF5 (Homo sapiens, UniProt Q9UKW6-2 1-255); conditions: protein: recombinant; tags: N-terminal GST; dsDNA, one strand shown
T11 sequence: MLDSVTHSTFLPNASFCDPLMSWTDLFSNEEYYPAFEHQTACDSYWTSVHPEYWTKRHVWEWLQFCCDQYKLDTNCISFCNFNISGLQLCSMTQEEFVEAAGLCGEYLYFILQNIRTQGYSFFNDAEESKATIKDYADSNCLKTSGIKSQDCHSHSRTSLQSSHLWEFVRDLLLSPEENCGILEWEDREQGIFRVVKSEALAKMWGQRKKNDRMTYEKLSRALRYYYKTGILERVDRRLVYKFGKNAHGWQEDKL
Outline: as §1

ETV3 = target: T12, ETV3 (Homo sapiens, UniProt P41162-2 1-143); conditions: protein: recombinant; tags: N-terminal GST; dsDNA, one strand shown
T12 sequence: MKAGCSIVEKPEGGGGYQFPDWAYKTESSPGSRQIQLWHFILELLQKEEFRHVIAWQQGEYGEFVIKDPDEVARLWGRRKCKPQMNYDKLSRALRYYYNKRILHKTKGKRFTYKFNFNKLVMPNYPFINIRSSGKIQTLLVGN
Outline: as §1

ETV6 = ETV6 (Homo sapiens, UniProt P41212 1-452); conditions: protein: recombinant; tags: N-terminal GST; dsDNA, one strand shown
Sequence of ETV6 (P41212 whole entry): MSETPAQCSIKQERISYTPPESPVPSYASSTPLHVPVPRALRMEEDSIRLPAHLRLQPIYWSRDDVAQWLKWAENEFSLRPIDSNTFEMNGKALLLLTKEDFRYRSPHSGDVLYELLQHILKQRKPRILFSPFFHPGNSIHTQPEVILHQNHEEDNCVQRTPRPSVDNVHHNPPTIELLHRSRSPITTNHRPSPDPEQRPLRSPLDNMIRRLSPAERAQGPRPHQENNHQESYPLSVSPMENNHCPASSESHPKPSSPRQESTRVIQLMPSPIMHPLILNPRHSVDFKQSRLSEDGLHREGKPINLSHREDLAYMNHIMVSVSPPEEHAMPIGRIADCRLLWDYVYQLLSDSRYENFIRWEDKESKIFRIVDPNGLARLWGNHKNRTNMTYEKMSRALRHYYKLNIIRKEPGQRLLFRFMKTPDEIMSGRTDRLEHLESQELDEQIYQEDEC
Outline: as §1

CTCAAG
binding signal (FEV): 1.16 fold enrichment (6-mer frequency, TF over GST control)
binding signal (ETV5): 1.14 fold enrichment (6-mer frequency, TF over GST control)
binding signal (HSF1): 1.19 fold enrichment (6-mer frequency, TF over GST control)
binding signal (SPIC): 1.1 fold enrichment (6-mer frequency, TF over GST control)
binding signal (ELF4): 1.19 fold enrichment (6-mer frequency, TF over GST control)
binding signal (ELK4): 1.09 fold enrichment (6-mer frequency, TF over GST control)
binding signal (ETV2): 1.11 fold enrichment (6-mer frequency, TF over GST control)
binding signal (ELF3): 1.22 fold enrichment (6-mer frequency, TF over GST control)
binding signal (CRX): 1.2 fold enrichment (6-mer frequency, TF over GST control)
binding signal (ETV1): 1.21 fold enrichment (6-mer frequency, TF over GST control)
binding signal (ERF): 1.27 fold enrichment (6-mer frequency, TF over GST control)
binding signal (ETV3L): 1.1 fold enrichment (6-mer frequency, TF over GST control)
binding signal (ETS2): 1.22 fold enrichment (6-mer frequency, TF over GST control)
binding signal (SPDEF): 1.14 fold enrichment (6-mer frequency, TF over GST control)
binding signal (ETV7): 1.24 fold enrichment (6-mer frequency, TF over GST control)
binding signal (ELF5): 1.1 fold enrichment (6-mer frequency, TF over GST control)
binding signal (ETV3): 1.24 fold enrichment (6-mer frequency, TF over GST control)
binding signal (ETV6): 1.22 fold enrichment (6-mer frequency, TF over GST control)
